# Laboratory results as given in the supplement of paper PMC12282887.
# ± gives the standard deviation of the averaged measurements.
# Key:
# Experiment in all cases: promoter activity interaction Z-score (Lux/OD deviation from empty-vector control); higher = stronger promoter induction by the compound
# [1] = tested on: E. coli BW25113 acrABp lux reporter
# In short: (§1)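 At 37°C, E. coli BW25113 reporter cultures in 40 µl LB Lennox in 384-well plates were read for OD600 and luminescence every 30 min for 12 h. Windows were 0–8 h for wild type and 1–9 h for deletion strains, and wells under 10% of the median growth value were removed. The score is the Z-transformed residual of growth-normalised luminescence against a control fit.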
# [2] = tested on: E. coli BW25113 marRABp lux reporter
# In short: as §1
# [3] = tested on: E. coli BW25113 micFp lux reporter
# In short: as §1
# [4] = tested on: E. coli BW25113 ompFp lux reporter
# In short: as §1
# [5] = tested on: E. coli BW25113 robp lux reporter
# In short: as §1
# [6] = tested on: E. coli BW25113 soxSp lux reporter
# In short: as §1
# [7] = tested on: E. coli BW25113 tolCp lux reporter
# In short: as §1
# [8] = 1 µg/ml, genetic background: wild type
# [9] = 1 µg/ml, genetic background: ΔmarA
# [10] = 1 µg/ml, genetic background: Δrob
# [11] = 1 µg/ml, genetic background: ΔsoxS
# [12] = 2.1 µg/ml, genetic background: wild type
# [13] = 2.1 µg/ml, genetic background: ΔmarA
# [14] = 2.1 µg/ml, genetic background: Δrob
# [15] = 2.1 µg/ml, genetic background: ΔsoxS
# [16] = 4.1 µg/ml, genetic background: wild type
# [17] = 4.1 µg/ml, genetic background: ΔmarA
# [18] = 4.1 µg/ml, genetic background: Δrob
# [19] = 4.1 µg/ml, genetic background: ΔsoxS
# [20] = 8.2 µg/ml, genetic background: wild type
smiles,measurement,setting,value
CO[C@H]1/C=C/O[C@@]2(C)Oc3c(C)c(O)c4c(O)c(c(/C=N/N5CCN(C)CC5)c(O)c4c3C2=O)NC(=O)/C(C)=C\C=C\[C@H](C)[C@H](O)[C@@H](C)[C@@H](O)[C@@H](C)[C@H](OC(C)=O)[C@@H]1C [Rifampicin],promoter activity interaction Z-score,[1]; [8],-0.791 ± 0.2
same,promoter activity interaction Z-score,[1]; [9],-0.655 ± 0.13
same,promoter activity interaction Z-score,[1]; [10],-0.627 ± 0.021
same,promoter activity interaction Z-score,[1]; [11],-0.932 ± 0.2
same,promoter activity interaction Z-score,[1]; [12],-0.695 ± 0.1
same,promoter activity interaction Z-score,[1]; [13],-0.516 ± 0.29
same,promoter activity interaction Z-score,[1]; [14],-0.838 ± 0.088
same,promoter activity interaction Z-score,[1]; [15],-0.731 ± 0.3
same,promoter activity interaction Z-score,[1]; [16],-0.811 ± 0.28
same,promoter activity interaction Z-score,[1]; [17],-0.168 ± 0.19
same,promoter activity interaction Z-score,[1]; [18],-1.06 ± 0.08
same,promoter activity interaction Z-score,[1]; [19],-1.31 ± 0.3
same,promoter activity interaction Z-score,[2]; [8],-0.547 ± 0.12
same,promoter activity interaction Z-score,[2]; [9],-0.978 ± 0.48
same,promoter activity interaction Z-score,[2]; [10],-0.432 ± 0.12
same,promoter activity interaction Z-score,[2]; [11],-0.415 ± 0.079
same,promoter activity interaction Z-score,[2]; [12],-0.461 ± 0.4
same,promoter activity interaction Z-score,[2]; [13],-1.18 ± 0.22
same,promoter activity interaction Z-score,[2]; [14],-0.469 ± 0.39
same,promoter activity interaction Z-score,[2]; [15],-0.423 ± 0.032
same,promoter activity interaction Z-score,[2]; [16],-1.1 ± 0.31
same,promoter activity interaction Z-score,[2]; [17],-1.23 ± 0.38
same,promoter activity interaction Z-score,[2]; [18],-0.719 ± 0.14
same,promoter activity interaction Z-score,[2]; [19],-0.7557 ± 0.006
same,promoter activity interaction Z-score,[3]; [8],-0.224 ± 0.14
same,promoter activity interaction Z-score,[3]; [9],-0.444 ± 0.16
same,promoter activity interaction Z-score,[3]; [10],-0.287 ± 0.055
same,promoter activity interaction Z-score,[3]; [11],-0.476 ± 0.024
same,promoter activity interaction Z-score,[3]; [12],-0.39 ± 0.23
same,promoter activity interaction Z-score,[3]; [13],-0.505 ± 0.12
same,promoter activity interaction Z-score,[3]; [14],-0.336 ± 0.076
same,promoter activity interaction Z-score,[3]; [15],-0.31 ± 0.041
same,promoter activity interaction Z-score,[3]; [16],-0.432 ± 0.21
same,promoter activity interaction Z-score,[3]; [17],-0.471 ± 0.047
same,promoter activity interaction Z-score,[3]; [18],-0.229 ± 0.029
same,promoter activity interaction Z-score,[3]; [19],-0.507 ± 0.018
same,promoter activity interaction Z-score,[3]; [20],-0.505 ± 0.31
same,promoter activity interaction Z-score,[4]; [8],-0.966 ± 0.35
same,promoter activity interaction Z-score,[4]; [9],-1.53 ± 0.33
same,promoter activity interaction Z-score,[4]; [10],-1.43 ± 0.2
same,promoter activity interaction Z-score,[4]; [11],-1.07 ± 0.04
same,promoter activity interaction Z-score,[4]; [12],-1.06 ± 0.5
same,promoter activity interaction Z-score,[4]; [13],-2.11 ± 0.12
same,promoter activity interaction Z-score,[4]; [14],-1.62 ± 0.39
same,promoter activity interaction Z-score,[4]; [15],-0.784 ± 0.23
same,promoter activity interaction Z-score,[4]; [16],-2.01 ± 0.86
same,promoter activity interaction Z-score,[4]; [17],-2.895 ± 0.0098
same,promoter activity interaction Z-score,[4]; [18],-2.58 ± 0.26
same,promoter activity interaction Z-score,[4]; [19],-1.59 ± 0.43
same,promoter activity interaction Z-score,[5]; [8],-0.184 ± 0.35
same,promoter activity interaction Z-score,[5]; [9],-0.802 ± 0.3
same,promoter activity interaction Z-score,[5]; [10],-0.501 ± 0.085
same,promoter activity interaction Z-score,[5]; [11],-0.537 ± 0.55
same,promoter activity interaction Z-score,[5]; [12],0.236 ± 0.31
same,promoter activity interaction Z-score,[5]; [13],-0.639 ± 0.41
same,promoter activity interaction Z-score,[5]; [14],-0.575 ± 0.22
same,promoter activity interaction Z-score,[5]; [15],-0.311 ± 0.2
same,promoter activity interaction Z-score,[5]; [16],-0.918 ± 0.011
same,promoter activity interaction Z-score,[5]; [17],-0.833 ± 0.44
same,promoter activity interaction Z-score,[5]; [18],-0.434 ± 0.68
same,promoter activity interaction Z-score,[5]; [19],-1.71 ± 0.29
same,promoter activity interaction Z-score,[6]; [8],-0.47 ± 0.0069
same,promoter activity interaction Z-score,[6]; [9],-0.3407 ± 0.0028
same,promoter activity interaction Z-score,[6]; [10],-0.44 ± 0.088
same,promoter activity interaction Z-score,[6]; [11],-1.04 ± 0.46
same,promoter activity interaction Z-score,[6]; [12],-0.551 ± 0.01
same,promoter activity interaction Z-score,[6]; [13],-0.657 ± 0.0084
same,promoter activity interaction Z-score,[6]; [14],-0.53 ± 0.048
same,promoter activity interaction Z-score,[6]; [15],-1.11 ± 0.17
same,promoter activity interaction Z-score,[6]; [16],-0.866 ± 0.076
same,promoter activity interaction Z-score,[6]; [17],-0.906 ± 0.027
same,promoter activity interaction Z-score,[6]; [18],-0.982 ± 0.24
same,promoter activity interaction Z-score,[6]; [19],-1.51 ± 0.17
same,promoter activity interaction Z-score,[6]; [20],-0.811 ± 0.051
same,promoter activity interaction Z-score,[7]; [8],-0.736 ± 0.25
same,promoter activity interaction Z-score,[7]; [9],-0.931 ± 0.48
same,promoter activity interaction Z-score,[7]; [10],-0.816 ± 0.4
same,promoter activity interaction Z-score,[7]; [11],-1.26 ± 0.3
same,promoter activity interaction Z-score,[7]; [12],-0.703 ± 0.32
same,promoter activity interaction Z-score,[7]; [13],-1.19 ± 0.18
same,promoter activity interaction Z-score,[7]; [14],-0.827 ± 0.14
same,promoter activity interaction Z-score,[7]; [15],-0.674 ± 0.63
same,promoter activity interaction Z-score,[7]; [16],-0.555 ± 0.72
same,promoter activity interaction Z-score,[7]; [17],-0.65 ± 0.61
same,promoter activity interaction Z-score,[7]; [18],-1.152 ± 0.0016
same,promoter activity interaction Z-score,[7]; [19],-0.717 ± 0.57
same,promoter activity interaction Z-score,[7]; [20],0.0561 ± 0.59
